High-throughput results deposited in PubChem by National Center for Advancing Translational Sciences (NCATS).
Compounds with a hit are over-represented: about 21% of the library has one in this group of screens.
ClpP mod: qHTS Assay for Activators of ClpP; purified B. subtilis ClpP, FRET peptide cleavage, 20 min; 1.9% of 340,000 active; ATP-dependent Clp protease proteolytic subunit (Bacillus subtilis (strain 168)), P80244; Potency, µM (top dose mostly 57.5 µM); active = well fitted falling curve with a large enough effect; inconclusive = small, poorly fitted or top-dose-only effect; inactive = no such curve, though single readings can be large or run the other way; also: the source files actives as falling curves though it sought activators and does not explain the sign; nearly all actives have a fitted effect of over 65% in size
Target sequence (P80244 whole entry, looked up): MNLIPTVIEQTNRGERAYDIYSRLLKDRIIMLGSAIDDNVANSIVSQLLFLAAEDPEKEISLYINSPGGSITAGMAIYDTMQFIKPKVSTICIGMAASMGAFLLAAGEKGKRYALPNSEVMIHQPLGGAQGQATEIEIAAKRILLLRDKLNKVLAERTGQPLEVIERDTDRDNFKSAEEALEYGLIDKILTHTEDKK
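ClpP 10 microg/mL final, pH 8 Tris/KCl buffer with BSA, glycerol, Tween-20; compound pinned in; FRET-FV substrate; RT 20 min; Ex320/Em430; ΔFRET vs ADEP 5.8 microM, DMSO, no enzyme.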
DT40 TDP1 no CPT: qHTS for Inhibitors of human tyrosyl-DNA phosphodiesterase 1 (TDP1): qHTS in cells in absence of CPT | 15% of 420,000 active | AID 686978, 2013 | Potency, µM (titrated, usually from 46.2 µM), usual class: inhibitors | DT40 Tdp1-/- hTDP1 cells, no CPT, ATP luminescence, 48 h; also: nearly all actives have a fitted effect of over 55% in size
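Readout: luminescence from CellTiter-Glo after 30 min in the dark at RT. Cells: DT40 Tdp1-/- with stable hTDP1, 400/well. Exposure: compounds alone, ≥48 hr, 37 °C.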
DRD3 antagonist: D3 dopamine receptor (human) antagonism; AID 652054; P35462; max response, negative = inhibition, %; 2.5% of 360,000 active; D3R cells, DiscoveRx beta-arrestin luminescence, antagonist mode; hits give low values; in the data active = max response below about -50%; inconclusive = no clear call, values can overlap the other calls
Target sequence (P35462 whole entry, looked up): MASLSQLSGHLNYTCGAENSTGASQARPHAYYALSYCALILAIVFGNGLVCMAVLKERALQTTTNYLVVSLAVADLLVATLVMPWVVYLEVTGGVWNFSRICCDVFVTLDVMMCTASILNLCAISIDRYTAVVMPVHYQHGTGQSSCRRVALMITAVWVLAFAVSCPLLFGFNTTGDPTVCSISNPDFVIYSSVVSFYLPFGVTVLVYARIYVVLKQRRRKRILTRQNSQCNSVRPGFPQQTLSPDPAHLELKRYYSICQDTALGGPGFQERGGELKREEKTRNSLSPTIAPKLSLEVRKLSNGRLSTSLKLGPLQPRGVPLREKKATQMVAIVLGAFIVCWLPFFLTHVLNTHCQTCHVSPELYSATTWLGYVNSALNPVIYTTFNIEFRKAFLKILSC
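Cells expressing the human receptor were seeded at 1500 cells/well, incubated overnight at 37 degrees C in 5% CO2, then exposed to library compounds with dopamine controls for 90 minutes at 37 degrees C before luminescent detection.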
IL-1B inflam inh: inhibitors of inflammasome signaling (IL-1 beta secretion) | THP-1 LPS/ATP IL-1B secretion, AlphaLISA, 16 h; hits give low values | activity change, % at 57.5 µM | AID 743279 | 4.7% of 360,000 active; in the data active = activity change below about -50%; inconclusive = mostly about -30% to -49%
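Secreted IL-1B measured by AlphaLISA bead assay after 16 h compound exposure of THP-1 cells; compounds (final up to 57.5 uM) added 1 h before LPS (250 ng/mL) and ATP (1.25 mM) stimulation; lower signal means less secretion.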
TDP1 cell CPT: growth inhibition of DT40 Tdp1-/-;hTDP1 cells with camptothecin (screen for TDP1 inhibitors) | chicken DT40 Tdp1-/-;hTDP1 cells + 20 nM CPT, ATP luminescence, 48 h | Potency, µM (series often up to 46.2 µM), hits mostly inhibitors | 12% of 420,000 active | AID 686979; also: nearly all actives have a fitted effect of over 55% in size
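Chicken DT40 Tdp1-/- cells stably complemented with human TDP1 were seeded at 400 cells/well in medium containing 20 nM camptothecin, exposed to pin-transferred compounds, and grown at 37 °C for at least 48 hr. Viability was read as ATP luminescence.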
D3 ag: activates the human D3 dopamine receptor; D3R DiscoveRx beta-arrestin cells, luminescence, 90 min; P35462; max activation, %; 0.58% of 410,000 active; AID 652048; in the data active = max activation above about 30%
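Agonist mode: compounds and dopamine controls were applied to plated cells for 90 min at 37 degrees C after an overnight attachment at 1500 cells/well. Luminescent read-out followed 30 - 60 minutes at room temperature with DiscoveRx detection reagent.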
Hits are given with their value; i = inactive; ? = inconclusive; nt = not tested or not shown; [ ] = remark or other dose. Unless noted, calls follow the shape of the dose curve; as a rule, active = well fitted inhibition curve with a large enough effect; inconclusive = small, poorly fitted or top-dose-only effect; inactive = flat fitted curve, though single readings scatter.

SMILES	ClpP mod	DT40 TDP1 no CPT	DRD3 antagonist	IL-1B inflam inh	TDP1 cell CPT	D3 ag
CN(Cc1cccs1)C(=O)C1CC(=O)N(Cc2ccccc2)C1 (configuration not stated)	i	i	i	i	i	i
COc1ccc(-c2cn(-c3ccc(OC)cc3)c3[n+]2-c2ccccc2CC3)cc1	i	0.21µM	i	-59	0.26µM	i
Cc1ccc(CNC(=O)Cn2c(=O)ccc3cc(S(=O)(=O)N4CCC(C)CC4)ccc32)cc1	i	?	nt	nt	?	i
Cc1ccc(NC(=O)c2ccc(NCCc3ccccc3)c([N+](=O)[O-])c2)cc1F	i	?	i	i	?	i
Cc1cccc(S(=O)(=O)NC(=O)C2(C)CCN2C(=O)CC2CCCCC2)c1 (configuration not stated)	i	i	i	i	i	i
COC(=O)CCCCC1SCC(NC(=O)OC)C1NC(=O)OC (configuration not stated)	i	i	i	i	i	i
CC(CNC(=O)CN(C)CC(=O)Nc1ccccc1Br)c1ccccc1 (configuration not stated)	i	i	i	i	i	i
CCN(CC(=O)Nc1ccc2c(c1)OCCO2)C(=O)c1ccc(S(=O)(=O)N(C)C)cc1	i	i	i	i	i	i
N#CC1=C(S)N(c2ccc(F)cc2)C(c2cccs2)NC1=O (configuration not stated)	i	?	i	i	8.2µM	i
O=C(COc1cccc(Br)c1)Nc1ccc(N2CCOCC2)cc1N1CCOCC1	i	?	i	i	18µM	i
OCCOc1ccc(CN2CCCC(N3CCN(c4ccc(F)cc4)CC3)C2)cc1 (configuration not stated)	i	i	i	i	i	i
O=C(NCc1cccnc1)c1ccc(COc2ccc(Cl)cc2)cc1	i	10µM	i	i	16µM	i
Cc1sc(NC(=O)c2ccco2)c(CN2CCN(Cc3ccccc3)CC2)c1C	nt	12µM	i	-80	12µM	i
O=[N+]([O-])c1ccc(NC(=S)NCc2ccncc2)cc1	nt	?	i	i	i	i
COc1ccc(CNC(=O)CN(Cc2ccc(OC)cc2)C(=O)CCC(=O)Nc2nccs2)cc1	nt	i	i	i	i	i
C/C(=N\NC(=O)c1ccc(Cl)cc1)c1cccc(NC(=O)c2cccnc2)c1	i	?	i	-66	?	i
CCN(CC)S(=O)(=O)c1cc(NC(=O)CNc2cccc(S(=O)(=O)N3CCOCC3)c2)ccc1C	i	2.1µM	i	i	5.2µM	i
Cc1ccc(C)c(CNC(=O)C2CCN(c3nc4ccccc4nc3C(F)(F)F)CC2)c1	i	?	nt	nt	?	i
CSc1nc2ccc(NC(=O)COc3ccccc3F)cc2s1	i	?	i	i	i	i
C/C(=N\NC(=O)CCC(=O)Nc1ccc(C)c(C)c1)c1cccs1	nt	i	i	i	i	i
Cc1ccc(C(C(=O)NC2CCCC2)N(C(=O)Cc2cccs2)c2ccc3c(c2)OCCO3)cc1 (configuration not stated)	i	?	i	-58	?	i
O=C(O)Cc1ccc(-n2cccc2)cc1	nt	i	i	i	i	i
CC(C)CC(NC(=O)C1CCC(=O)N1)C(=O)NC(CC(C)C)C(=O)N1CCCC1C(N)=O (configuration not stated)	i	i	i	i	i	i
CCOC(=O)c1c(C)[nH]c(C)c1S(=O)(=O)N1CCN(c2ccccc2OC)CC1	i	i	nt	nt	i	i
Cc1ccc(NS(=O)(=O)c2ccc(Br)s2)nc1	nt	i	i	i	i	i
SMILES	ClpP mod	DT40 TDP1 no CPT	DRD3 antagonist	IL-1B inflam inh	TDP1 cell CPT	D3 ag
Cc1[nH]c(=O)[nH]c1C(=O)CCCCC(=O)OCC(=O)Nc1ccccn1	i	i	i	-114	i	i
O=C(COc1ccc(F)cc1)N(c1ccccn1)C1CCCCC1	i	?	i	i	?	i
Cc1ccc(-c2nnn(CC(=O)Nc3ccc(S(=O)(=O)N4CCC(C)CC4)cc3)n2)cc1	i	18µM	?	i	?	i
Cc1cnc(-n2ncc(C(=O)NCc3ccccn3)c2C2CC2)nc1-c1cccs1	nt	i	nt	nt	i[9.04 µM]	nt
Cc1ccc(S(=O)(=O)N2CCOCC2)cc1NC(=O)CN1CCN(c2ccc(O)cc2)CC1	i	26µM	i	i	?	i
CC(C)(C)NS(=O)(=O)c1ccc2nc(NC(=O)Cc3cccs3)sc2c1	i	14.6µM	i	i	?	i
O=C(/C(=N\Nc1ccc([N+](=O)[O-])cc1)Sc1nnnn1-c1ccccc1)c1ccccc1	i	?	-82	i	?	i
O=C1CC(c2nc3ccccc3n2CCCOc2ccccc2)CN1c1ccc(F)cc1 (configuration not stated)	i	8.2µM	nt	nt	16µM	i
O=[N+]([O-])c1ccc(NC(=S)NCc2ccc(F)cc2)cc1	nt	15µM	?	-100	?	i
CCOc1ccc(CCNC(=O)c2ccc(C)c(N3CCCC3=O)c2)cc1OCC	i	?	i	i	i	i
CC1=C(C(=O)N(C)C)CC(CC(=O)NCCCCc2ccccc2)C(=O)N1CCC1=CCCCC1 (configuration not stated)	i	?	i	i	?	i
CCOC(=O)c1c(C)n(C)c2c1cc(OC(C)=O)c1ccccc12	i	?	i	i	i	i
COc1cccc(C(C(=O)NC2CCCCC2)N(C(=O)Cc2cccs2)c2ccc(-n3cnnn3)c(OC)c2)c1 (configuration not stated)	i	?	i	i	?	i
Cc1nc2c(C(=O)N3CCN(C)CC3)cnn2c(C)c1Cc1ccc(Cl)cc1	25µM	i	-75	i	i	i
COc1ccc(CCNC(=O)c2cnn3ccccc23)c(OC)c1OC	i	23µM	?	i	?	i
Cc1cc(C)c(C(N)=O)c(SCC(=O)c2cc(C)c(C)cc2C)n1	i	i	i	i	i	i
O=C(Nc1ccc2c(c1)CN(C(=O)Nc1ccc(F)cc1)CC2)c1ccccn1	i	4.11µM	i	i	5.8µM	i
COc1ccccc1Cc1c(-c2ccc(F)cc2)nc2ccc(Cl)cn12	i	?	i	i	?	i
CCCn1c(SCC(=O)Nc2cc(C)on2)nc2c1c(=O)n(C)c(=O)n2C	i	i	-50.7	i	i	i
COc1ccc(Cl)cc1NC(=O)CN(C)C(C)C(=O)NC(=O)NC1CCCCC1 (configuration not stated)	i	18µM	i	?	?	i
CCNC(=S)N1CCN(c2cccc(C(F)(F)F)c2)CC1	i	13µM	i	i	15µM	i
O=C(Nc1ccccc1)c1sccc1Oc1ccc([N+](=O)[O-])cc1F	nt	21µM	i	i	21µM	i
O=C(c1ccncc1)N1CCC2(CCCN(c3ccccc3)C2)CC1	nt	i	nt	nt	i	nt
Fc1ccc(-c2noc3ncnc(NCCCN4CCN(c5ccccc5)CC4)c23)cc1	i	?	nt	nt	?	i
CCN(CC)C(=O)C1=C(C)N(Cc2ccc(C(C)(C)C)cc2)C(=O)C(CC(=O)NC2CCCC2)C1 (configuration not stated)	i	i	i	i	?	i
